Reference: the supplement of paper PMC8726507
Values without a mark were called inactive.

test system: Plasmodium falciparum NF54-HGL (transmission to Anopheles stephensi); assay: percentage of barcode signal found in uninfected mosquitoes (transmission-blocking activity); higher = stronger blocking of transmission to mosquito, active = 80 or more; conditions: 20 µM; gametocyte preincubation time 24 h; readout time post-feed 8 days
Experimental: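 The mixture was fed to Anopheles stephensi in 96-well plates as blood meals tagged with DNA-barcoded Asaia bacteria. Eight days later, mosquitoes were classed infected or uninfected by luminescence (mean + 5 SD of unfed controls). Barcodes were quantified by Luminex MagPlex-TAG in the pooled uninfected and infected Asaia cultures, background-corrected, and the score is % of barcode signal in uninfected mosquitoes = 100*Iu/(Iu+Ii).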

SMILES | percentage of barcode signal found in uninfected mosquitoes
O=C(NCc1cc(Cl)cc(Cl)c1)c1c(C(F)(F)F)nc2ccccn12 | 20%
COc1cccc(-c2nc3c(N4CCCC4)cccc3n2CC2CCCN2)n1 (stereo not drawn) | 68%
Cc1cccc(-c2nc(Nc3ccncn3)c3sccc3n2)n1 | 91.4% (active)
Cc1cc(NCC(C)C)c2n[nH]c(-c3ccccc3)c2n1 | 43%
COc1ccc2nccc(NC(=O)C3CCN(CCc4ccc(Cl)cc4)CC3)c2n1 | 5.62%
COc1cccc(-n2nnnc2S(C)(=O)=O)c1 | 70.1%
CCCCN(CCCC)c1c(C#N)cc(S(=O)(=O)Nc2ccccc2)cc1C#N | 10.5%
CC1(C)Cc2c(c(N3CCOCC3)nc3snc(Br)c23)CO1 | 97% (active)
